Compound activity: PubChem BioAssay, Sanford-Burnham Center for Chemical Genomics
PfGluPho inh: PfG6PD (Plasmodium falciparum) enzyme inhibition | inhibition, % at 20 µM | 350,000 compounds, 0.78% hits | PfGluPho enzyme, NADPH resazurin-diaphorase fluorescence;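 active means inhibition reaching at least a set limit at 20 µM in the primary screen, cut at about 59% in these data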;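 further: 0% = DMSO wells with substrate and 100% = DMSO wells lacking glucose-6-phosphate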
NPR2 activator: GC-B (human) receptor activation. HEK293-GC-B cells, CNP EC30, cGMP TR-FRET; 0% at EC30 CNP, 100% saturating CNP. activation, % at 10 µM. P20594. 370,000 compounds, 0.11% hits;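 active means activation at 10 µM reaching about 35% in either raw or pattern-adjusted values, limit read from the data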
GC-A act: GC-A (human) enzyme activation; HEK293 GC-A cells, cGMP TR-FRET, EC30 ANP; 0% at EC30 ANP, 100% saturating ANP; activation, % at 10 µM; 370,000 compounds, 0.14% hits; AID 1671463; in the data active means activation above about 40%
Neddyl block: blocks human cullin neddylation; P61081+Q13564; TR-FRET cullin neddylation, biochemical; inhibition, % at 25 µM; 360,000 compounds, 0.58% hits; AID 651699; in the data active means inhibition above about 36%
A3G deaminase: APOBEC3G (human) deaminase inhibition | recombinant A3G, ssDNA deamination FAM/TAMRA fluorescence | inhibition, % at 20 µM | 330,000 compounds, 0.28% hits | AID 493012;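 active means inhibition of at least 40% at 20 µM, with no more than 30% in the related APOBEC3A deaminase screen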;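 further: plate controls were DMSO wells with A3G for no effect and wells lacking A3G enzyme for full effect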
APOBEC3A inh: blocks human APOBEC3A ssDNA deamination. AID 493011. 330,000 compounds, 0.41% hits. recombinant A3A, FAM/TAMRA ssDNA deamination fluorescence. inhibition, % at 20 µM. P31941;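 active means at least 40% inhibition at 20 µM here, with at most 30% in a related deaminase screen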;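 further: plate controls were A3A with DMSO for no effect and wells lacking A3A enzyme for full effect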
Starred values were filed as active, the others as inactive; i = inactive; x = not tested or not shown. Only some compounds are listed: those with a hit (about 2% of all), similar ones and a draw of the others.

SMILES | PfGluPho inh | NPR2 activator | GC-A act | Neddyl block | A3G deaminase | APOBEC3A inh
CCn1c(SCC(=O)Nc2ccccc2-c2ccccc2)nnc1-c1ccc(Cl)cc1 | x | -9 | -7 | x | x | x
Cc1ccc(-n2c(SCC(=O)NCC3CCCO3)nc3ccccc3c2=O)cc1C (configuration not stated) | 13 | 4 | -2 | 3 | -8 | -4
CS(=O)(=O)Nc1ccccc1C(=O)Nc1cccc(Cl)c1 | -16 | 2 | 1 | 47* | 2 | 2
c1ccc(Sc2ccccc2CN2CCCC2)cc1 | -5 | -6 | -2 | -3 | 3 | 2
COc1ccccc1C1=Nn2c(COc3ccccc3)nnc2SC1 | x | x | x | x | 51* | -3
CCOC(=O)C1=C(C)NC(C)=C(C(=O)OCC)C1C | -5 | -1 | 1 | 47* | -8 | 2
CCn1c(=O)n(CC)c2cc(N3CCCC3)c(NC(=O)c3ccccc3OC)cc21 | 7 | 31 | 22 | 34 | -1 | -4
CC(C)N1Cc2nnn(Cc3ccccc3)c2-c2cc(N3CCCC3)ccc2S1(=O)=O | x | -14 | -10 | x | x | x
C[n+]1ccccc1/C=C/c1c(F)cccc1F | -1 | 2 | 0 | -11 | x | x
O=C(CN1CCCC1)OCCCc1ccccc1 | 11 | 2 | -1 | -4 | -6 | -4
CC(C)C[C@H](NC(=O)c1ccc(Cl)cc1Cl)C(=O)N1CCC[C@H]1C(=O)NCc1ccccc1 | x | 8 | 3 | x | x | x
Cn1c(=O)c2c(nc(NC3CCCCC3)n2Cc2ccccc2)n(C)c1=O | 17 | 54* | 79* | 3 | -6 | -7
CC(C)NC(=S)NNc1ncnc2sc3c(c12)CC(C)(C)OC3 | 23 | 38* | 33 | 17 | 0 | -9
COC(=O)C1CN(Cc2cn(CCC3OCCO3)nn2)CCS(=O)(=O)N1Cc1ccc(OC)cc1 (configuration not stated) | x | 6 | 2 | x | x | x
COc1cccc(-c2ccc3c(N)c(C(=O)NC4CC4)sc3n2)c1 | 17 | -8 | 11 | 38* | -9 | -3
COc1cc(C(=O)Nc2sc3c(c2C(=O)O)CCC3)cc(OC)c1OC | 7 | 1 | -1 | 41* | -4 | 0
COCCNC(=O)c1ccc2c3n(nc2c1)-c1ccc(C)cc1CO3 | 3 | 5 | 7 | 52* | -6 | -3
O=C(OCC(=O)N1CCN(C(=O)c2ccco2)CC1)c1cc(-c2ccco2)nc2ccccc12 | 46 | 1 | -3 | 45* | 57 | 63
COc1cc(NC(=O)C2CCN(c3nnc(-n4cccc4)s3)CC2)cc(OC)c1 | x | 2 | 0 | x | x | x
NC(=O)C1(Nc2ccc(-c3ccc(Br)cc3)cc2)CCCC1 | -11 | -4 | 52* | -81 | x | x
COC(=O)[C@]12C[C@H](CC(=O)NCc3cccs3)C(=O)N(CCC3=CCCCC3)C1=C[C@H](C(C)C)O[C@@H]2C1CC1 | x | -3 | -3 | x | x | x
CC(C)CCN(C)C1CCN(C(=O)Nc2ccc3c(c2)OCO3)CC1 | x | -2 | 1 | x | x | x
O=C1NCCc2c1[nH]c1ccccc21 | 2 | 3 | -3 | 21 | 1 | 3
COc1ccccc1-c1cc(C(F)(F)F)nc(S(=O)(=O)CCCC(=O)NC(C)C)n1 | 11 | 16 | 73* | 14 | 0 | 2
CCCCCn1c(NC2CCCCC2)nc2c1c(=O)[nH]c(=O)n2C | -5 | 17 | 48* | 6 | -6 | -7
S=C(NC1CCCC1)N1CCN(c2ccccn2)CC1 | -6 | 10 | 2 | 16 | -7 | -5
N#CC1=C(N)Oc2cc(O)ccc2C1c1ccc(Br)s1 (configuration not stated) | -23 | -6 | 75* | -27 | -6 | -4
O=C(CSc1nnc(-c2ccccc2)n1-c1ccc(Cl)cc1)Nc1cccc2ccccc12 | x | -12 | -15 | x | x | x
COc1ccccc1-c1cc2nc(C)c(CCC(=O)NC(C)CCc3ccco3)c(C)n2n1 (configuration not stated) | 4 | -6 | 2 | 51* | -9 | -1
